Assay results reported in ChEMBL document CHEMBL1961873, “Compounds: GSK PKIS; Assays: Nanosyn kinase panel” (2012).

Assays:
[1] = molecular target: Dual specificity protein kinase CLK3 (Homo sapiens) (UniProt P49761); details: at 1 µM;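 further: each value is the mean inhibition of CLK3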
[2] = molecular target: Dual specificity tyrosine-phosphorylation-regulated kinase 1A (Homo sapiens) (UniProt Q13627); details: at 0.1 µM
[3] = molecular target: Dual specificity tyrosine-phosphorylation-regulated kinase 1A (Homo sapiens) (UniProt Q13627); details: at 1 µM
[4] = molecular target: Dual specificity tyrosine-phosphorylation-regulated kinase 1B (Homo sapiens) (UniProt Q9Y463); details: at 0.1 µM
Dual specificity tyrosine-phosphorylation-regulated kinase 1B (Homo sapiens), sequence (Q9Y463 whole entry, looked up): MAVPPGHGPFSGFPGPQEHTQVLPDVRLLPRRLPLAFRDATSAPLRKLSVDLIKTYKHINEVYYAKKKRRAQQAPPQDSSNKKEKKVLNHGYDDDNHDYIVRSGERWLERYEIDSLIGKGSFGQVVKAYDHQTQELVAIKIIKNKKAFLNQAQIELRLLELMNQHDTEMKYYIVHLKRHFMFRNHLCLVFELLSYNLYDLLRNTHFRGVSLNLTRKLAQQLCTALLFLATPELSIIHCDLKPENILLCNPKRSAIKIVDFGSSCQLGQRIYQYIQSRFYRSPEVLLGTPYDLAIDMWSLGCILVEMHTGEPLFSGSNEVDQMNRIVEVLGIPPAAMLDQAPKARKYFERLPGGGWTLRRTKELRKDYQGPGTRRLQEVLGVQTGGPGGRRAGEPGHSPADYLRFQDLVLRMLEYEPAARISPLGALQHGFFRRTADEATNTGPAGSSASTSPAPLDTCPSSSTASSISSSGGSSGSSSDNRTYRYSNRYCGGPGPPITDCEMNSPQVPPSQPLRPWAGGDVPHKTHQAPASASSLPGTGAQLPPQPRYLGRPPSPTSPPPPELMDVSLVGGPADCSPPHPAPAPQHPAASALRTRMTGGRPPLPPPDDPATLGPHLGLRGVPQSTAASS

[5] = molecular target: Dual specificity tyrosine-phosphorylation-regulated kinase 1B (Homo sapiens) (UniProt Q9Y463); details: at 1 µM
[6] = molecular target: T1, Dual specificity tyrosine-phosphorylation-regulated kinase 2 (Homo sapiens) (UniProt Q92630); details: at 0.1 µM
T1 sequence (whole entry): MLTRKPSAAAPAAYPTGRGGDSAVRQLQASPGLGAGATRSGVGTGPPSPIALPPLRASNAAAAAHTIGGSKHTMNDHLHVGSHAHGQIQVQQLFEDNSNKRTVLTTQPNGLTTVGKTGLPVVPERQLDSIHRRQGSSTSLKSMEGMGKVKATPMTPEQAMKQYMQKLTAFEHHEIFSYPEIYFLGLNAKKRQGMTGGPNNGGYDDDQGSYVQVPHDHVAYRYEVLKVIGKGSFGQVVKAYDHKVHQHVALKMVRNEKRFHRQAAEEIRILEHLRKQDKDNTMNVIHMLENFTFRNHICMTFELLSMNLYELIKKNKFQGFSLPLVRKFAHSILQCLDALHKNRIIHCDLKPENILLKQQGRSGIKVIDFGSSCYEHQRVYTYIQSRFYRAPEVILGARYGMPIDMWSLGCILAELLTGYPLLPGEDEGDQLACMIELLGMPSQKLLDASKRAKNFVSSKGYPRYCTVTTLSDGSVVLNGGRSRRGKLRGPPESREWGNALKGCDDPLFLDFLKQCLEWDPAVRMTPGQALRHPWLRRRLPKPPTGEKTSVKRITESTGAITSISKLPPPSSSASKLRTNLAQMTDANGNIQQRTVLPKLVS

[7] = molecular target: T1, Dual specificity tyrosine-phosphorylation-regulated kinase 2 (Homo sapiens); details: at 1 µM
[8] = molecular target: Glycogen synthase kinase-3 alpha (Homo sapiens) (UniProt P49840); details: at 0.1 µM
Glycogen synthase kinase-3 alpha (Homo sapiens), sequence (P49840 2-483 limits assumed): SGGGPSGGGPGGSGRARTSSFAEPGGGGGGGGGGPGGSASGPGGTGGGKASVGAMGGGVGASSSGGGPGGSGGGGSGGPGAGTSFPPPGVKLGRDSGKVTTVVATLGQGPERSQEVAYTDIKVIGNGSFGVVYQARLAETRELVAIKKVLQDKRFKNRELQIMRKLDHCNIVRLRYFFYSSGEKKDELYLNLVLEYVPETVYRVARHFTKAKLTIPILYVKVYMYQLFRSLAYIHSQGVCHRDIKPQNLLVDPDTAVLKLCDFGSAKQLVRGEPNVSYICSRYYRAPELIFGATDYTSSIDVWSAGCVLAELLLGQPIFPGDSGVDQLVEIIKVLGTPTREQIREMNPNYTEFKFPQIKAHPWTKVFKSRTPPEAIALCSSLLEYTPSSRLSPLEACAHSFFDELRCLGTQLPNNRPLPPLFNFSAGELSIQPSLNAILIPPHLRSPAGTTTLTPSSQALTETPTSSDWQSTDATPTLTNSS

[9] = molecular target: Glycogen synthase kinase-3 alpha (Homo sapiens) (UniProt P49840); details: at 1 µM
[10] = molecular target: Glycogen synthase kinase-3 beta (Homo sapiens) (UniProt P49841); details: at 0.1 µM
Glycogen synthase kinase-3 beta (Homo sapiens), sequence (P49841 whole entry, looked up): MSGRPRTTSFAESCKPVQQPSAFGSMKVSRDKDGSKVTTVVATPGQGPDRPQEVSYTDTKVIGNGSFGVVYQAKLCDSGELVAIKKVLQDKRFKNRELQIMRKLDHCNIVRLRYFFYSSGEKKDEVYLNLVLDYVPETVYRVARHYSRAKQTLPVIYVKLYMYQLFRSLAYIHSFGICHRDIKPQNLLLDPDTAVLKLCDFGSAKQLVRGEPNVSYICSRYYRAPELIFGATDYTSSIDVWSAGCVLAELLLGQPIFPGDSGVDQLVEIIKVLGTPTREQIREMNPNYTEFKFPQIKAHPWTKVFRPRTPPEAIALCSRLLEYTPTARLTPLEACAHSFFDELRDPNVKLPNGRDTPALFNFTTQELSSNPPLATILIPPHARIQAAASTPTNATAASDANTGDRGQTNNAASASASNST

[11] = molecular target: Glycogen synthase kinase-3 beta (Homo sapiens) (UniProt P49841); details: at 1 µM
[12] = molecular target: Homeodomain-interacting protein kinase 1 (Homo sapiens) (UniProt Q86Z02); details: at 0.1 µM
Homeodomain-interacting protein kinase 1 (Homo sapiens), sequence (Q86Z02 whole entry, looked up): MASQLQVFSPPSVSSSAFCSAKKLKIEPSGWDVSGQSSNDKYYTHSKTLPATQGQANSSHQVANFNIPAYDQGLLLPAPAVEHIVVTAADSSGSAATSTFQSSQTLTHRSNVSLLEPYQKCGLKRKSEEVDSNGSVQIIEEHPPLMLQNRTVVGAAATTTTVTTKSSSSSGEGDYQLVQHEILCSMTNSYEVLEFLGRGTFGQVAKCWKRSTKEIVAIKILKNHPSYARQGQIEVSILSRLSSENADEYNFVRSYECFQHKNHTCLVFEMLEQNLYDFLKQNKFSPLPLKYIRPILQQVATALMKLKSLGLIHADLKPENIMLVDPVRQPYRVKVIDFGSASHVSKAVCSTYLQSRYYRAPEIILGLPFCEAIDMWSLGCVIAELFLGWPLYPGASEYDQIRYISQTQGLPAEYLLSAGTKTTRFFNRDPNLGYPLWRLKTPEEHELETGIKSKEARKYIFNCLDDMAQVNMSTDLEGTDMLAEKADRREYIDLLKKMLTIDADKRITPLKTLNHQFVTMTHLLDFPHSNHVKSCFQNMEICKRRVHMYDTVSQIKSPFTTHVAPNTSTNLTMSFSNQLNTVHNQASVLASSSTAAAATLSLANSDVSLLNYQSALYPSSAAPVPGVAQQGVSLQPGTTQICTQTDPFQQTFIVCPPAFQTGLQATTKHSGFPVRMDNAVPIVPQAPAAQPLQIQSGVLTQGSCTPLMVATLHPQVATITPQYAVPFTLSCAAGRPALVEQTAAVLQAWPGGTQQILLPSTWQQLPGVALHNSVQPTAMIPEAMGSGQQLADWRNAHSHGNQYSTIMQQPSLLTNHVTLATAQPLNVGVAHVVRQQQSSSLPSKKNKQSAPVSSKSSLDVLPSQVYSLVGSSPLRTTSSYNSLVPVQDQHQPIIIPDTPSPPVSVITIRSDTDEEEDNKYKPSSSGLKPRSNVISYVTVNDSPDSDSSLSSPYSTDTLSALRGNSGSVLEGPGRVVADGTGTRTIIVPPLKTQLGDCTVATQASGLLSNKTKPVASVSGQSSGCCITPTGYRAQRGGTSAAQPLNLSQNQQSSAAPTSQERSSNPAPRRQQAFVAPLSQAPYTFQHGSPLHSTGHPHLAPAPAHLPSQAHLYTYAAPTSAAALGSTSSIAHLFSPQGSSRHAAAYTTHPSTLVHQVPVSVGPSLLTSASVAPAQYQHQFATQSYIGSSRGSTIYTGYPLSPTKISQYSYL

[13] = molecular target: Homeodomain-interacting protein kinase 1 (Homo sapiens) (UniProt Q86Z02); details: at 1 µM
[14] = molecular target: T2, Homeodomain-interacting protein kinase 4 (Homo sapiens) (UniProt Q8NE63); details: at 0.1 µM
T2 sequence (whole entry): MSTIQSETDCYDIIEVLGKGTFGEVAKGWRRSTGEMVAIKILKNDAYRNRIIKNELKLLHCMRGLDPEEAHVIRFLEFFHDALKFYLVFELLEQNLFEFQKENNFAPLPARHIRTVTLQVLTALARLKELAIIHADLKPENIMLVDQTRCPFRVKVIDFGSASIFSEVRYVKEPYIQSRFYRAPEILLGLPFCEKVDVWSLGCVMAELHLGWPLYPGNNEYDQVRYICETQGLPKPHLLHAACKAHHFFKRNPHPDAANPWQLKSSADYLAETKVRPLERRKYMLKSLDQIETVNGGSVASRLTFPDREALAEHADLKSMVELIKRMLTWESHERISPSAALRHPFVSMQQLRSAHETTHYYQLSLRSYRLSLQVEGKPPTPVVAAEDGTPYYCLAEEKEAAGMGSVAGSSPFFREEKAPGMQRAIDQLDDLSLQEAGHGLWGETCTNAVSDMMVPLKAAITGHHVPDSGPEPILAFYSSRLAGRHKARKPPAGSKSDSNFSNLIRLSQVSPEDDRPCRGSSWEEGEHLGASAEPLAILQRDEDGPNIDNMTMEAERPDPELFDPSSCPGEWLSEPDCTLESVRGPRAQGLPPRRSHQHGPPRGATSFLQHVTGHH

[15] = molecular target: T2, Homeodomain-interacting protein kinase 4 (Homo sapiens); details: at 1 µM
[16] = molecular target: Mitogen-activated protein kinase 9 (Homo sapiens) (UniProt P45984); details: at 0.1 µM
Mitogen-activated protein kinase 9 (Homo sapiens), sequence (P45984 whole entry, looked up): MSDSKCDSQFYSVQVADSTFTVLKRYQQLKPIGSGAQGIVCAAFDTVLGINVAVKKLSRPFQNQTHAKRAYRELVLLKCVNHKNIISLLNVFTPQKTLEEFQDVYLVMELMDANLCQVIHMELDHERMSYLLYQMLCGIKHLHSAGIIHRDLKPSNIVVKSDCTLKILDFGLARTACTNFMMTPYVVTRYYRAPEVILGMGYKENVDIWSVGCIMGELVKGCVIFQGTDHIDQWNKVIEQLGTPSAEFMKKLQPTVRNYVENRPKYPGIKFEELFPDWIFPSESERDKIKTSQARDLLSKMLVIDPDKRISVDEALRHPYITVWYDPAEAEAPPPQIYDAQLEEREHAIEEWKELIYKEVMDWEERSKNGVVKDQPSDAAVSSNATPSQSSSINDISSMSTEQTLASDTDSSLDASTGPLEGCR

[17] = molecular target: Mitogen-activated protein kinase 9 (Homo sapiens) (UniProt P45984); details: at 1 µM
[18] = molecular target: Mitogen-activated protein kinase 1 (Homo sapiens) (UniProt P28482); details: at 0.1 µM
Mitogen-activated protein kinase 1 (Homo sapiens), sequence (P28482 whole entry): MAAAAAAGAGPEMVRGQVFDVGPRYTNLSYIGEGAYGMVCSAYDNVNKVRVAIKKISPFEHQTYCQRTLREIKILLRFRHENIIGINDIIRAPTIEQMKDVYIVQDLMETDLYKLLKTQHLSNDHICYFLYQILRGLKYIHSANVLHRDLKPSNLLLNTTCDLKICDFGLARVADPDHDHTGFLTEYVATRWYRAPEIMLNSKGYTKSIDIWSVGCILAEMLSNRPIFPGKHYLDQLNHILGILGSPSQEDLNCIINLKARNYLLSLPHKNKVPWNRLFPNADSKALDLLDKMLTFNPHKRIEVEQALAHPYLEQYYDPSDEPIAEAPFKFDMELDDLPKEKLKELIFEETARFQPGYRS

[19] = molecular target: Mitogen-activated protein kinase 1 (Homo sapiens) (UniProt P28482); details: at 1 µM
[20] = molecular target: Mitogen-activated protein kinase 3 (Homo sapiens) (UniProt P27361); details: at 0.1 µM;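 further: each value is a mean inhibition figure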
Mitogen-activated protein kinase 3 (Homo sapiens), sequence (P27361 whole entry): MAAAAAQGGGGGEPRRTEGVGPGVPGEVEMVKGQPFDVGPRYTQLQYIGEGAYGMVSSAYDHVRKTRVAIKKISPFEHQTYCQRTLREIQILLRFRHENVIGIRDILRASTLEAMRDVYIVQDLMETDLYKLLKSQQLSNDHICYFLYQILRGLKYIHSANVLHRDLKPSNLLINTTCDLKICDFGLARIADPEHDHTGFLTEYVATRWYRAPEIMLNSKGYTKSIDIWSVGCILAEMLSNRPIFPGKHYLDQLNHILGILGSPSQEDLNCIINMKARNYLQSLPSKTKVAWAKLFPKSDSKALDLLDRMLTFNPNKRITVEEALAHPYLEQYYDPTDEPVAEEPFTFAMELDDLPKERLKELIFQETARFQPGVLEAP

Dual specificity protein kinase CLK3 (Homo sapiens), sequence (P49761 whole entry, looked up): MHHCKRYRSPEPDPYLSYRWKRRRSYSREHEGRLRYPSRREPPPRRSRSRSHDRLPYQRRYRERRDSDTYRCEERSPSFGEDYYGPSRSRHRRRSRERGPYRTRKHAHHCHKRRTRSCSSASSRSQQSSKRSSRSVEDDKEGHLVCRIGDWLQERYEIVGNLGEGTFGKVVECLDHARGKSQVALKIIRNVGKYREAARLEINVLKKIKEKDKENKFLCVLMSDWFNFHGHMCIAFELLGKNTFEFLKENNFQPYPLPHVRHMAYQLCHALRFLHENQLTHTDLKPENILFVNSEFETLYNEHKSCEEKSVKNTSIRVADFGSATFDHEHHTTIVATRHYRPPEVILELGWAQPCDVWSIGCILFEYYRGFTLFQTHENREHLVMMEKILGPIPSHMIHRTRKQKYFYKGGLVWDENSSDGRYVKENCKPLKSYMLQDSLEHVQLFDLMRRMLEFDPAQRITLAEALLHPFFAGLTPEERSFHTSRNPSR

Row | SMILES | inhibition [1] [%] | inhibition [2] [%] | inhibition [3] [%] | inhibition [4] [%] | inhibition [5] [%] | inhibition [6] [%] | inhibition [7] [%] | inhibition [8] [%] | inhibition [9] [%] | inhibition [10] [%] | inhibition [11] [%] | inhibition [12] [%] | inhibition [13] [%] | inhibition [14] [%] | inhibition [15] [%] | inhibition [16] [%] | inhibition [17] [%] | inhibition [18] [%] | inhibition [19] [%] | inhibition [20] [%]
1 | COc1ccc2cc(-c3c(-c4ccncc4)nc(-c4ccc(S(C)(=O)=O)cc4C)n3C)ccc2c1 | 2.06 | 2.19 | 7.68 | 0.76 | 2.36 | 3.55 | 4.35 | 2.9 | 6.04 | 2.27 | 6.76 | 0.5 | -0.46 | -0.03 | 1.88 | 4.44 | 10.1 | 5.2 | 5.44 | 3.83
2 | C#Cc1cccc(Nc2ncnc3ccc(OCCCCNCCS(C)(=O)=O)cc23)c1 | -1.87 | 0.92 | 4.86 | -2.75 | -1.25 | 2.91 | 7.08 | -0.41 | 1.81 | -0.71 | 1.89 | -3.09 | -1.22 | 4.39 | 24.9 | 3.91 | 4.58 | 5.06 | 5.46 | 4.38
3 | O=C(Nc1n[nH]c2nc(-c3ccc(O)cc3)c(Br)cc12)C1CC1 | 8.39 | 17.6 | 55.5 | 33.2 | 71.7 | 12.4 | 53.3 | 82.8 | 85.7 |  |  | 14.7 | 58 | 2.65 | 10.4 | 12.2 | 19.4 | 5.75 | 10.1 | 5.33
4 | Fc1ccc(-c2ncn(C3CCNCC3)c2-c2ccnc(Oc3ccc4c(c3)OCO4)n2)cc1 | -2.27 | 3.17 | 4.78 | -1.37 | 0.33 | 3.24 | 3.38 | 2.07 | 5.18 | 2.71 | 4.03 | 1.02 | 5.62 | 4.86 | 7.7 |  |  | 7.64 | 11.4 | 5.84
5 | Fc1ccc(-c2ncn(C3CCNCC3)c2-c2ccnc(Oc3ccc(F)c(F)c3)n2)cc1 | -3.79 | -2.02 | -0.16 | -4.48 | -2.53 | 1.98 | 2.31 | 0.07 | 2.94 | -0.48 | 2.53 | -6.31 | -2.14 | 0.46 | 1.77 |  |  | 4.93 | 6.35 | 3.84
6 | COc1cccc(/C=N/Nc2ncnc3c2cnn3-c2cccc(OC)c2)c1 | 1.67 | 3.1 | 7.79 | -0.79 | 2.23 | 2.19 | 6.04 | 14.8 | 58.1 | 10.3 | 51.1 | -1.82 | 2.63 | 0.49 | 4.13 | 3.29 | 5.5 | 5.68 |  | 3.77
7 | FC(F)(F)c1cccc(Nc2nccc(-c3cnn4nc(-c5ccccc5)ccc34)n2)c1 | 6.92 | 1.59 | 8.11 | 0.33 | 8.12 | 1.14 | 0.09 | 23.5 | 67.8 |  |  | 7.68 | 51.8 | 6.64 | 35.8 | -0.53 | -1.92 | 4.13 | 3.46 | 0.87
8 | O=C(Nc1n[nH]c2cc(-c3ccccc3)ccc12)C1CC1 | 2.33 | 5.04 | 6.14 | 1.94 | 3.5 | 2.82 | 4.68 | 6.53 | 32.7 |  |  | 0.47 | 0.72 | 1.87 | 3.44 | 6.25 | 7.19 | 2.48 | 6.01 | 4.31
9 | Fc1ccc(-c2c(-c3ccncc3)nc3n2CCS3)cc1 | -1.56 | -1.74 | 0.34 | -4.54 | -2.54 | 1.26 | 1.86 | -2.59 | 1.28 | -2.25 | 3.12 | -3.99 | 4.73 | -1.11 | 5.51 | 2.29 | 4.26 | 2.87 | 3.3 | 2.96
10 | COc1cc(N2CCN(C(C)C)CC2)ccc1Nc1nc(Nc2ccc(F)cc2C(=O)NC[C@@H](O)CO)c2cc[nH]c2n1 | 4.1 | 0.93 | 12.7 | -2.96 | 12 | 3.04 | 5.79 | -1.27 | 0.1 | -0.78 | -0.58 | 9.42 | 46.1 | 32.3 | 69.8 | 14.9 | 57.4 | 0.55 | 7.31 | 6.47
11 | Cc1ccc(NC(=O)c2ccoc2)cc1-c1ccc(C(=O)NCC2CC2)cc1 | 0.49 | 2.62 | 3.4 | -0.58 | 2.65 | 1.99 | 0.34 | 11 | 0.83 | 6.09 | -0.68 | -3.48 | 0.37 | 0.84 | 0.22 | 3.16 | 2.57 | 3.2 | 3.37 | 2.67
12 | CN(C)CCCNc1nccc(-c2c(-c3ccc(F)cc3)nn3cc(C(F)(F)F)ccc23)n1 | -2.17 | -2.63 | 1.55 | -2.7 | -0.43 | 1.01 | 2.09 | 2.87 | 7.76 | 3.14 | 7.7 | -4.22 | 1.54 | 4.04 | 8.4 | 2.73 | 11 | 1.62 | 2.71 | 2.96
13 | O=C(Nc1n[nH]c2nc(-c3ccco3)ccc12)C1CC1 | 0.48 | -0.57 | 1.05 | -0.1 | 1.34 | 1.49 | 1.64 | 11.5 | 48.9 |  |  | 0.14 | 1.4 | 2.3 | 6.99 | 0.84 | 2.1 | 0.04 | 0.76 | 0.6
14 | O=C(Nc1n[nH]c2cc(-c3cc(F)ccc3F)ccc12)C1CC1 | 1.26 | 2.37 | 4.39 | -0.4 | -0.93 | 2.2 | 3.59 | 7.07 | 30.4 |  |  | -1.3 | 1.85 | -0.9 | 3.56 | 4.38 | 6.23 | 2.24 | 4.09 | 4.01
